# From PubChem
# Sampled rows, rich in hits. Any-hit rate of the full collection: about 8.1%.
# MCF10A rereplic – DNA re-replication induction in MCF 10a cells. Potency, µM (highest dose often 46.1 µM), for inactives: at the highest dose activity, positive = re-replication, most hits filed as activators. 350,000 tested, 2.9% active. MCF 10A DNA re-replication, Hoechst nuclear intensity, 48 h. AID 624296; note: % of control where 0% means no effect; nearly all actives have a fitted effect of over 50% in size
# SW480 rereplic – inducers of DNA re-replication in SW480 colon cancer cells | SW480 DNA re-replication, Hoechst DNA content imaging, 48 h | Potency, µM (highest dose often 46.1 µM), for inactives: at the top dose re-replication activation, hits mostly activators | 340,000 tested, 1.8% active | AID 624297; note: % of control where 0% means no effect; nearly all actives have a fitted effect of over 55% in size
#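 Per well, 250 cells were exposed to pinned compound for 48 hr. Nuclear DNA was visualised with Hoechst (40 min, 37 C) and total object intensity recorded by fluorescence scanning.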
# ELG1 repair inh – ELG1-dependent DNA repair inhibition. 330,000 tested, 2.3% active. HEK293T ELG1-luciferase reporter, luminescence, 16 h; DNA damage induced by 5-fluorouridine. AID 504467. Potency, µM (highest dose often 46.1 µM), for the others: top-dose activity change, negative = inhibition, most hits filed as inhibitors; note: % is set by controls: 0 for no effect and ±100 for the full control effect; nearly all actives have a fitted effect of over 55% in size
#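 5-Fluorouridine DNA damage + compound/DMSO, 2,000 cells/well, 16 h, 37 °C/5% CO2. ONE-Glo, 30 min RT, luminescence. Readout = decrease in reporter signal.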
# KB-V1 MDR tox – kills drug-selected multidrug resistant KB-V1 cells; KB-V1 MDR cells viability, CellTiter-Glo, 72 h; 400,000 tested, 3.4% active; Potency, µM (highest dose often 46.1 µM), hits mostly cytotoxic; note: % is set by controls: 0 for no effect and ±100 for the full control effect; nearly all actives have a fitted effect of over 60% in size
#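 Readout: CellTiter-Glo luminescence, 10 min after addition. Cells: KB-V1 MDR subline, 72 h at 37 degrees C with compound. Analysis: corrected, normalized data fitted to concentration-effect curves.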
# KB-3-1 tox – kills parental KB-3-1 adenocarcinoma cells; KB-3-1 viability, CellTiter-Glo ATP luminescence, 72 h; Potency, µM (doses to about 46.1 µM), actives largely listed as cytotoxic; 400,000 tested, 1.4% active; AID 1347075; note: % is set by controls: 0 for no effect and ±100 for the full control effect; nearly all actives have a fitted effect of over 60% in size
#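 Cells are dispensed, compounds pinned in, plates held at 37 °C for 72 h, then CellTiter-Glo is added and luminescence read after 10 minutes. Cell line: parental KB-3-1 in phenol-red-free DMEM, 10% FBS.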
# Active calls of the source: *; i = inactive; ? = inconclusive; nt = not tested or not shown. Calls come from the whole dose curve; as a rule, active = well fitted curve in the direction sought with a large enough effect; inconclusive = small, poorly fitted or top-dose-only effect, or another doubt; inactive = no such curve, though single readings can be large; an effect the other way counts as inactive or inconclusive. Potency is the fitted concentration of half-maximal effect.
SMILES,MCF10A rereplic,SW480 rereplic,ELG1 repair inh,KB-V1 MDR tox,KB-3-1 tox
CCOc1ccc(CCNC(=O)NCc2noc3ccc(C)cc23)cc1,nt,nt,nt,i,i
COc1ccc(OCCNC(=O)c2cccc(Oc3ccc(C(F)(F)F)cc3[N+](=O)[O-])c2)cc1,?,-34.3%,?,2.91µM*,?
CCc1nnc(NC(=O)CSc2nccn2Cc2ccc(F)cc2)s1,nt,nt,nt,i,i
CCOc1ccc(NS(=O)(=O)c2ccc(-c3cc(C)no3)s2)cc1,nt,nt,nt,i,i
Cc1cccc2c(C(=O)N3CCN(c4ccccc4)CC3)cc(-c3ccncc3)nc12,7.31µM*,6.51µM*,-18.2%,3.66µM*,4.11µM*
Clc1ccc(-c2c[n+]3c(n2-c2ccccc2)SCC3)cc1,5.2%,-1.1%,7.3µM*,i,14.6µM*
COc1ccc(CC(=O)OCC(=O)N2N=C(c3ccccc3)CC2c2ccc(OC)cc2)cc1 (stereo not given),?,23.8%,-15.0%,20.6µM*,i
CCOc1cc(/C=N/Nc2nc(Nc3ccccc3)nc(N3CCCCC3)n2)ccc1OCC(=O)O,17.4%,0.1%,11.7%,i,i
Cc1ccccc1-c1ncc(CN2CCN(C3CCCC3)C(CCO)C2)cn1 (stereo not given),4.2%,-10.1%,-11.0%,i,i
O=S(=O)(Nc1cccc(-c2ccc(N3CCCCC3)nn2)c1)c1ccc(Cl)s1,nt,nt,nt,i,i
Cc1ccccc1NCc1ccc([N+](=O)[O-])s1,4.61µM*,?,-2.7%,i,?
N#Cc1c(Nc2ccc(Cl)cc2)s[nH]c1=O,18.4µM*,?,0.0%,i,i
OCCCCNCc1ccc(OCc2ccc(Cl)cc2Cl)cc1,10.4%,3.0%,12.0%,i,i
Cc1cc(Cl)c(S(=O)(=O)Nc2cc(S(=O)(=O)N3CCOCC3)ccc2F)cc1OCC(N)=O,0.651µM*,34.4%,4.0%,i,i
Cc1ccc(S(=O)(=O)N2CCCCC2CCNC(=O)C(=O)NCc2ccccc2C)cc1 (stereo not given),?,20.6µM*,?,9.2µM*,?
CC1(C)Cc2c(sc3nc(-c4ccccc4)n(N)c(=O)c23)CO1,?,-5.1%,1.8%,i,i
CCCCNC(=O)C1CCN(c2nc(C)cc(C)n2)CC1,4.9%,-81.4%,12.8%,i,i
O=C1NC(=O)C(c2cn(-c3ccccc3)nc2-c2ccc(F)cc2)N1 (stereo not given),18.4µM*,?,0.2%,i,i
CCCC(=O)N1CCC1(C)C(=O)Nc1ccc2c(c1)CCN2C(C)=O (stereo not given),nt,nt,nt,i,i
COC(=O)[C@@]12C[C@@H](CC(=O)N3CCCC3)C(=O)N(Cc3ccco3)C1=CCC(C)(C)C2,nt,nt,nt,?,i
O=C(CCN1CCN(Cc2ccccc2)CC1)Nc1ccc(OCc2ccccc2)cc1,?,18.7%,?,2.59µM*,?
COC(=O)[C@]1(C)CCC[C@@]2(C)C3CC[C@@]4(C)C[C@]3(CCC21)CC4=NO (stereo not given in full),14.2%,-8.0%,?,i,i
CC(=O)Nc1ccc(S(=O)(=O)N2CCN(CC3CC4C=CC3C4)CC2)cc1 (stereo not given),11.8%,1.3µM*,-1.8%,?,i
O=C(CCNC(=O)c1ccc(Br)cc1)Nc1nccs1,0.2%,-1.3%,13.3%,?,i
Cc1oc(-c2ccccc2Cl)nc1CSCC(=O)NC1CC1,?,-0.8%,22.6%,13µM*,i
SMILES,MCF10A rereplic,SW480 rereplic,ELG1 repair inh,KB-V1 MDR tox,KB-3-1 tox
O=C(COc1ccc(-c2nnco2)cc1)NCc1ccccc1Cl,5.1%,-11.9%,12.7%,i,i
CC(=O)c1ccc(N2C(=O)Nc3ccccc3S2(=O)=O)cc1,nt,nt,nt,i,i
Cc1cc(C)nc(N2CCC(C(=O)NCc3cccs3)CC2)n1,-2.5%,-1.4%,-0.7%,13µM*,i
CC1CCCC(C)N1c1ccc(S(=O)(=O)N2CCOCC2)cc1Cl (stereo not given),8.2µM*,?,-8.5%,?,i
CCn1c2c(c(=O)n3ncc(C(=O)Nc4ccc(F)cc4Cl)c13)CN(Cc1ccc(OC)cc1)CC2,nt,nt,nt,i,i
OCCNCCNCc1ccccc1OCc1ccccc1,2.7%,20.6µM*,-3.7%,i,i
COC(=O)c1ccc(NC(=O)c2ccc(CN3CCOCC3)cc2)cc1,?,-9.2%,8.2µM*,2.59µM*,i
O=C(Cn1ncc2c(=O)oc3ccccc3c21)NCc1ccccc1Cl,nt,nt,nt,i,i
CCn1c(=S)[nH]c2cc(S(=O)(=O)N3CCCCC3)ccc21,-9.3%,-7.8%,?,13µM*,i
Cc1cccc(N2CCN(C(=O)CCCn3ncn4c(cc5occc54)c3=O)CC2)c1C,nt,nt,nt,i,i
O=C(NCC(=O)N(CC1CCCO1)C1(C(=O)NC2CCCC2)CCCCC1)c1ccccc1 (stereo not given),5.6%,-2.9%,7.1%,14.6µM*,i
COc1ccc(CNC(=O)[C@H](C)NC(=O)N2CCn3c2nc2ccccc23)cc1,3.0%,-0.6%,10.8%,i,i
COc1ccc(NC(=O)Cn2cnc3c(nc4n3CCCCC4)c2=O)cc1Cl,nt,nt,nt,i,i
O=C(CSc1nc2ccccc2[nH]1)N1CCN(c2ccccc2)CC1,11.7%,-3.4%,1.9%,16.4µM*,i
Cc1c(NS(=O)(=O)c2ccccc2)cc(C(C)C)c(O)c1S(=O)(=O)c1ccc(Cl)cc1,nt,nt,nt,i,i
CN(C)c1ccc(CN2CCCCCC2)cc1,2.2%,-10.8%,-5.4%,i,i
CCOc1ccccc1NC(=O)N1CCc2ccccc2C1,4.2%,-5.3%,16.5%,i,i
O=C(N/N=C/c1cccc(O)c1)c1cc(-c2ccccc2)nc2ccccc12,7.4%,-1.3%,?,i,i
Cc1ccc(C)c(NC(=O)CN(C)C(=O)c2ccc(-c3cccc(C(F)(F)F)c3)o2)c1,19.7%,-3.3%,-25.7%,18.4µM*,i
COc1cc(NC(=O)c2oc3ccccc3c2C)ccc1NC(=O)c1ccco1,18.4µM*,1.2%,-22.5%,i,i
COC(=O)c1ccc2c(c1C(=O)OC)CN(S(=O)(=O)C(C)(C)C)[C@H]2CCO,-29.7%,-5.5%,nt,i,i
CC1(C(=O)Nc2cnc3ccccc3c2)CCN1C(=O)CC(c1ccccc1)c1ccccc1 (stereo not given),nt,nt,nt,i,i
COc1cc(C2C3=C(CCCC3=O)Nc3[nH]n(-c4ccccc4)c(=O)c32)ccc1OC(C)=O (stereo not given),7.31µM*,20.6µM*,15.5%,i,i
